Results on 33 compounds are retold here after PubChem BioAssay (NCATS).

Results filed as inconclusive are left out. Active and inactive are the calls of the source. The call rests on the fitted dose curve; in most records, active means well fitted inhibition curve with a large enough effect; inconclusive means small, poorly fitted or top-dose-only effect; inactive means flat fitted curve, though single readings scatter. Where a SMILES comes first, the peptide text is derived from it.
On the % scale 0 is the no-effect control and ±100 the full control effect.

For one assay, the system named is KB-3-1. Put plainly: Cytotoxic Profiling of Annotated Libraries Using Quantitative High-Throughput Screening (AID 1296008). Further: nearly all actives have a fitted effect of over 60% in size. As to conditions: Five cell lines viability, CellTiter-Glo ATP luminescence, 48-72 h; max response: stronger effect = lower value. Put shortly: (§1)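 Cytotoxicity was measured as CellTiter-Glo ATP luminescence, read after 10 min at room temperature. Compound treatment of the cells lasted 48 or 72 hr at 37 degrees Celsius in a qHTS format.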
Background: Cellular ATP, detected with luciferase, serves as a proxy for viable cell number.
With `Cc1cc(-n2c(=O)[nH]c(=O)n(C)c2=O)ccc1Oc1ccc(SC(F)(F)F)cc1`, the max response was 1.4% (inactive). On the same count and under the same terms, next, `C/C=C/C=C/C=C/C(=O)OC1C=C2C(O)OC(=O)[C@]2(O)[C@@]2(C)CCCC(C)(C)[C@H]12` (stereo partly drawn): 4.24% (inactive). For `O=C(/C=C/c1ccc(O)cc1)OC[C@H]1O[C@@H](O/C(=C\c2ccccc2)C(=O)O)[C@H](O)[C@@H](O)[C@@H]1O`, the result was inactive. Take `C=C(CO)C(=O)O[C@H]1C[C@@]23O[C@@H]2CC/C(=C/[C@H]2OC(=O)C(=C)[C@H]12)CO[C@H]3O`: the compound was called inactive. As for `CC(C)CC(c1c(O)c(C=O)c(O)c(C=O)c1O)C1CCC(C)(O)C2CC(C(C)(C)O)CCC12C` (stereo not drawn), the call was inactive. On the same count and under the same terms, the value for `COC(=O)C1=COC(OC2OC(CO)C(O)C(O)C2O)C2C(C)C(OC(C)=O)C(OC(=O)c3ccccc3)C12` (stereo not drawn) was “inactive”. On the same count and under the same terms, next, `C=C1CCC2C(C)(C(=O)OC)CCCC2(C)C1CCC1=CCOC1=O` (stereo not drawn): “inactive”.

With `Cc1cc(CNC(=O)c2cc(C(=O)NCc3ccc(F)c(C)c3)ncn2)ccc1F`, the compound was called inactive. For the compound `Cc1occc1C(=O)n1ccnc1`, the max response is 0.152% (inactive). `O=C(O)C1(c2ccc(-c3ccc(Cl)c(Cl)c3)c(F)c2)CC1`: the max response is -5.77% (inactive). Still for that read-out and setting: next, `CC(=O)OC[C@]12[C@H](OC(C)=O)[C@H](OC(=O)c3ccccc3)[C@@H]3[C@@H](OC(C)=O)[C@]1(OC3(C)C)[C@H](C)C[C@H](OC(=O)c1ccccc1)[C@@H]2OC(=O)c1ccccc1`: -5.99% (inactive).

The test system of the next assay is NIH3T3. The assay is described as above. As to conditions: Five cell lines viability, CellTiter-Glo ATP luminescence, 48-72 h; max response: stronger effect = lower value. Put shortly: as §1
Regarding `C[C@@H]1O[C@@H](O[C@H]2[C@H](O[C@H]3[C@H](O[C@H]4CC[C@@]5(C)C(CC[C@]6(C)C5CC=C5[C@@H]7CC(C)(C)C[C@@H](O)[C@]7(C)CC[C@]56C)[C@@]4(C)CO)O[C@H](C(=O)O)[C@@H](O)[C@@H]3O)O[C@H](CO)[C@H](O)[C@@H]2O)[C@H](O)[C@H](O)[C@H]1O` (stereo partly drawn), the compound was classed as inactive. With `OC[C@@]1(O)CO[C@@H](OC[C@H]2O[C@@H](OCc3ccccc3)[C@H](O)[C@@H](O)[C@@H]2O)[C@@H]1O`, the outcome was inactive.

For the compound `COc1ccc2c(c1)C=C1Cn3c-2c(C2CCCCC2)c2ccc(cc23)C(=O)NS(=O)(=O)N(C)CCOCCN(C)C1=O`, the max response is -17.2% (inactive). On to `CCNC(=O)C1CC(F)(c2ccc(CN3CCCC3)c(F)c2)C1` (stereo not drawn), for which the call was inactive. With `CCC(=O)N1CCc2cc(OC)c(O)cc2C1`, the max response was 3.84% (inactive). With `O=C(Cc1ccc(Cl)cc1)Nc1cnccc1C(=O)O`, the call was inactive. For the compound `O=C(O)C(Cc1ccccc1)NC(=O)C1CCCN1` (stereo not drawn) (H-Pro-Phe-OH; configuration not given here), the compound was called inactive. As to `COc1c(C)c(OCC(O)C(C)(C)O)cc2c1CNC2=O` (stereo not drawn), the max response is -1.72% (inactive). For the compound `Cc1c(O)cc2c(c1O)COC1(O)CCCOC21` (stereo not drawn), the call was inactive. Regarding `C[C@H]1[C@H](C)CC[C@]2(C(=O)OC3OC(CO)C(O)C(O)C3O)CC[C@]3(C(=O)O)C(=CCC4[C@@]5(C)CC[C@H](O[C@@H]6O[C@@H](C)[C@H](OC7OC(CO)C(O)C(O)C7O)[C@@H](O)[C@H]6O)C(C)(C)C5CC[C@]43C)[C@H]12` (stereo partly drawn), the max response was -8.63% (inactive).

For the compound `COc1cc(C(C)=O)ccc1O[C@@H]1O[C@H](CO[C@@H]2OC[C@@H](O)[C@H](O)[C@H]2O)[C@@H](O)[C@H](O)[C@H]1O`, the compound was classed as inactive.

With `COC(=O)c1[nH]c(=O)c2ccccc2c1-c1ccc[nH]1`, the compound was called inactive.

With `C=C1C2(C)CC3C4(C)OC(C5OC56C4=CC(=O)OC6(C)C)C3(C)C13C(=O)OC(C)C3(O)C2=O` (stereo not drawn), the max response is 2.35% (inactive).

For `O=C(O)Cn1nnc(-c2ccc(CN(CCCCOc3ccc(CN4CCCC4)cc3)CCc3ccccc3)cc2)n1`, the result was inactive. Regarding `CC1CC2OCC3(O)CCC(O)C(C14CC(c1ccoc1)OC4=O)C23CO` (stereo not drawn), the compound was called inactive.

Take `C=C(C(=O)O)[C@@H]1CC[C@H](C)[C@@H]2CC(=O)C(C)=C2C1`: the result was inactive. On to `O=C(Cn1c2ccccc2c2nc3n(c(=O)c21)CCS3)N1CCCC1`, for which the max response was 1.74% (inactive). `O=C(O)c1ccc(NC(=O)[C@H](CC2CCCC2)n2cnc(C(F)(F)F)c2)nc1`: the call was inactive. With `COC(=O)[C@H](Cc1ccc([N+](=O)[O-])cc1)NC(=O)c1cccc2ccccc12`, the max response is -1.76% (inactive). For the compound `CC(=O)OCC1=CCC2C(C)(C)CCCC2(C)C12CCC(C)(CC(=O)O)O2` (stereo not drawn), the call was inactive. Same read-out and setting: the value for `COc1cc(C(CO)C(OC2OC(CO)C(O)C(O)C2O)c2ccc(O)c(OC)c2)ccc1O` (stereo not drawn) was “inactive”. `CCOC(=O)C1=C(N)Oc2ccc(Cl)cc2C1C(C#N)C(=O)OCC` (stereo not drawn): the max response was -2.7% (inactive).
